Assay outcomes deposited in PubChem by National Center for Advancing Translational Sciences (NCATS).
Only some compounds are listed: those with a hit (about 0.9% of all), similar ones and a draw of the others.
GoLoco inh red – blocks human Gai1 binding to RGS12 GoLoco peptide, red readout; P63096; Gai1:RGS12 GoLoco peptide FP, rhodamine, 10 min; Potency, µM (titrated, usually from 61.6 µM), without a hit: top-dose activity, negative = inhibition, most hits filed as inhibitors; 0.44% of 230,000 active; active = well fitted inhibition curve with a large enough effect, not every such curve was filed as active; inactive = no such curve, though single readings can be large or run the other way; also: nearly all actives have a fitted effect of over 30% in size
Target sequence (P63096 whole entry, looked up): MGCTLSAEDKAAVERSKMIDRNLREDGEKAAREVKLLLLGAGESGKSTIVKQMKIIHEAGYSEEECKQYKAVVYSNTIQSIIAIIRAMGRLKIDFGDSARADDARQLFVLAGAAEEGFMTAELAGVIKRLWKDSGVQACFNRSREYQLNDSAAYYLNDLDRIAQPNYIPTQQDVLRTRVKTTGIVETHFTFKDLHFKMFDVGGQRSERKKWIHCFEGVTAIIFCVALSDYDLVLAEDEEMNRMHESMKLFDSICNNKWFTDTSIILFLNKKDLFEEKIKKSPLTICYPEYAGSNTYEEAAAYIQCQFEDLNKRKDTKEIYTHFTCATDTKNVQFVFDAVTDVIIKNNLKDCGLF
RECQ1 helicase – RECQ1 (human) helicase inhibition. Potency, µM (doses to about 57.3 µM), inactives show at the highest dose activity, negative = inhibition, most hits filed as inhibitors. P46063. AID 2549. RECQ1 DNA unwinding, red fluorescence kinetic read. 0.54% of 240,000 active;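 also: plate controls were vehicle for no effect and no enzyme for full effect; nearly all actives have a fitted effect of over 30% in size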
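50 nM RECQ1T1 preincubated 15 min with compound in Tris pH 8.0 buffer with MgCl2, DTT, Tween-20 and 2.5 ug/ml poly(dI-dC); started with 200 nM TAMRA/BHQ-2 forked duplex and 2 mM ATP. Unwinding read as fluorescence (525/598 nm), two reads 2 h apart.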
APEX1 inh – APE1 (human) endonuclease inhibition. Potency, µM (highest dose often 65.8 µM), without a hit: top-dose activity change, negative = inhibition, usual class: inhibitors. P27695. recombinant APE1, TAMRA/BHQ-2 abasic DNA cleavage fluorescence. 0.35% of 350,000 active;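 also: plate controls were vehicle for no effect and reference inhibitor for full effect; nearly all actives have a fitted effect of over 55% in size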
Target sequence (P27695 whole entry, looked up): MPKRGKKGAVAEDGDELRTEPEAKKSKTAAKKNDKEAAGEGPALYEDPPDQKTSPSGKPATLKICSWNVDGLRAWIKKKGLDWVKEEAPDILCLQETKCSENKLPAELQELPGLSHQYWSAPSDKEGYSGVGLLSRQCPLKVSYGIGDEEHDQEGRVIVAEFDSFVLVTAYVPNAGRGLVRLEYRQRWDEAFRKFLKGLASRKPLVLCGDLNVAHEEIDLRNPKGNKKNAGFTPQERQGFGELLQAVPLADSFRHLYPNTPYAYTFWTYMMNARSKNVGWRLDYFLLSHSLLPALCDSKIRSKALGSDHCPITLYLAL
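APE1 at 0.75 nM preincubated 15 min at room temperature with compound. Reaction then started with 50 nM double-stranded THF-abasic substrate labelled with TAMRA/BHQ-2, and 525/598 nm fluorescence read kinetically. Activity taken as third-minus-first read difference, normalized to DMSO and NSC13755 controls.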
TexasRed fluor – Texas Red fluorescence interference in TRb-SRC2 counter-screen; 0.29% of 280,000 active; AID 1479; TRb/SRC2 Texas Red total fluorescence interference; Potency, µM (titrated, usually from 106 µM), for inactives: at the highest dose fluorescence change, negative = quenching; active = well fitted curve in either direction with a large enough effect; inconclusive = small, poorly fitted or top-dose-only effect
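Human TRb ligand-binding domain at 0.6 uM with 20 nM Texas Red SRC2 peptide in Tris buffer containing 1 uM T3 and 5% DMSO, incubated with compound 5 h at ambient temperature. Total fluorescence (555/632 nm) calculated as parallel + 2 × perpendicular.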
TRb-SRC2 inh – inhibitors of human thyroid hormone receptor beta-SRC2 interaction; P10828; TRbeta-SRC2 peptide binding, fluorescence polarization; receptor liganded with 1 µM T3; Potency, µM (highest dose often 106 µM), for the others: at the highest dose activity change, negative = inhibition, most hits filed as inhibitors; 0.065% of 280,000 active; AID 1469;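 also: plate controls were bound peptide for no effect and peptide without receptor for full effect; nearly all actives have a fitted effect of over 50% in size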
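Assay buffer: 20 mM Tris-HCl, 100 mM NaCl, 10% glycerol, 1 mM EDTA, 0.01% NP-40, 1 mM DTT, 1 uM T3, 5% DMSO; TRb LBD 0.6 uM, Texas Red SRC2 20 nM; FP after 5 hr.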
BLM helicase inh – inhibitors of human Bloom syndrome helicase BLM | 0.2% of 350,000 active | recombinant BLM DNA unwinding, fluorescence dequenching | P54132 | AID 2528 | Potency, µM (top dose mostly 56.1 µM), without a hit: top-dose activity change, negative = inhibition, usual class: inhibitors;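 also: plate controls were vehicle for no effect and no enzyme for full effect; nearly all actives have a fitted effect of over 35% in size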
Active calls of the source: *; i = inactive; ? = inconclusive; . = no result given; ! = not confirmed by another sample; [ ] = remark or other dose. Unless noted, calls follow the shape of the dose curve; as a rule, active = well fitted curve in the direction sought with a large enough effect; inconclusive = small, poorly fitted or top-dose-only effect, or another doubt; inactive = no such curve, though single readings can be large; an effect the other way counts as inactive or inconclusive. Unless noted, % is scaled to controls: 0 for no effect and ±100 for the full control effect; potency is read from the fitted curve at half-maximal effect.

SMILES	GoLoco inh red	RECQ1 helicase	APEX1 inh	TexasRed fluor	TRb-SRC2 inh	BLM helicase inh
CC(OC(=O)/C(C#N)=C/c1ccc(N(C)C)cc1)C(=O)N(C)c1ccccc1 (stereo unspecified)	.	.	24µM*	.	.	.
CCCC1=[N+](CC)CCn2c(C)ccc21	13µM*	-1%	1%	-1%	8%	3%
Cc1ccccc1C(C(=O)NCc1ccco1)N(CC1CCCO1)C(=O)Cn1nnc2ccccc21 (stereo unspecified)	-2%	-3%	-1%	-3%	-5%	1%
CCOc1ccc(-c2c(C)nn3c(C)c(C(=O)NCc4ccc(Cl)cc4)cnc23)cc1OCC	.	.	.	251µM*[quencher]	-11%	0%
O=C(COc1ccc(/C=N/NC(=O)c2ccc(O)cc2)cc1)Nc1cccc([N+](=O)[O-])c1	25%	-11%	1%	-7%	5%	18µM*
Cc1ccc(NC(=O)CN2C(=O)N/C(=C/c3ccccc3OCc3cccc(C(=O)O)c3)C2=O)cc1	.	.	19µM*	.	.	?
Cc1ccc(NC(=O)CN(C)C(=O)c2cccc(-n3cccc3)c2)cc1	.	.	0.95µM*	.	.	.
NS(=O)(=O)c1ccc(-c2ccc(/C=C3\C(=O)Nc4ccccc43)o2)cc1	.	.	11%	.	.	-1%
CCCCCCCCCc1ccc(OCCOCCO)cc1	.	.	-1%	.	.	.
NC(=O)C1CCN(c2nc(-c3ccc(C(F)(F)F)cc3)cs2)CC1	.	.	7%	.	.	.
COc1ccc(C2=C(C)C(=O)N(Cc3ccc(C(=O)NCc4ccc(C)cc4)cc3)S2(=O)=O)cc1	.	.	.	0%	2%	-1%
Nc1ncc(S(=O)(=O)N2CCN(c3ccccc3)CC2)cn1	.	.	.	0.0056µM*[quencher]	-19%	0%
COc1ccccc1NCCC(=O)OCC(=O)NC1CC1	-11%	-9%	1%	3.5µM*[quencher]	?	-6%
COc1ccccc1CNc1nc(-c2ccco2)nn1S(=O)(=O)c1ccc2ccccc2c1	.	.	.	1122µM*[quencher]	-6%	-8%
Cc1ccn2cc(-c3ccc(C)c(NS(=O)(=O)c4ccc(Cl)cc4)c3)nc2c1	.	.	.	-1%	-3%	-6%
Oc1ccc2ccccc2c1N=Nc1ccccc1	.	.	.	112µM*[fluorescent]	100µM*	.
CC(C)(C)OC(=O)C[C@H]1C/C=C\C[C@H](CC(=O)N[C@@H](CO)Cc2ccccc2)C(=O)N[C@H](C(C)(C)C)COC1=O	.	.	13µM*	.	.	.
O=C1c2c(O)cc(O)cc2O[C@H](c2ccc(O)c(O)c2)C1O (stereo partly specified)	.	14µM*	?	-5%	-1%	-5%
C[c-]1[c-](C)[c-](C)[c-](C)[c-]1C.[Fe].c1cc2nccc(N3CCCC3)[c-]2c1 (stereo unspecified)	-7%	6.3µM*!	2.8µM*!	-2%	-6%	?
COc1cc(O)c(C(=O)c2ccccc2)cc1O	-31%	?	1%	-4%	-7%	2%
CCOC(=O)c1cc2n(c1/N=C/N(C)C)-c1ccccc1C2=O	25µM*	15%	-2%	1%	6%	-3%
O=C1CCC/C(=N\NC(=O)c2ccc(CSc3cccc4cccnc34)cc2)C1	13%	28µM*	19%	2%	1%	-13%
Cc1coc2c(C)c3oc(=O)c(CCC(=O)NCCc4ccccc4)c(C)c3cc12	.	.	.	1%	4%	-2%
O=C1/C(=C\c2ccco2)SC(=S)N1Cc1ccccc1	106%	32µM*	?	-23%	8%	-22%
O=C(O)C1(C(=O)O)CCC1.[NH2-].[NH2-].[Pt+2]	.	-28%	11µM*	-9%	7%	-6%
SMILES	GoLoco inh red	RECQ1 helicase	APEX1 inh	TexasRed fluor	TRb-SRC2 inh	BLM helicase inh
COc1ccc(C2=Nn3c(nnc3-c3ccccc3C(F)(F)F)SC2)cc1OCC1CC1	.	.	0%	.	.	.
COc1cc(N=c2ssnc2Cl)cc(OC)c1	16µM*	5%	-8%	-5%	1%	2%
Cc1c(-c2ccccc2)oc2nc3c(c(=O)n(C)c(=O)n3C)n12	-11%	-7%	-2%	0%	8%	1%
CCOC(=O)C1OC1C(=O)NC(CC(C)C)C(=O)NCCC(C)C (stereo unspecified)	-4%	10%	3%	-1%	1%	.
CCOc1ccc(NC(=O)c2ccc(N)cc2)cc1	8%	0%	-3%	0%	0%	3%
CCOP(=O)(OCC)/C(=N/OC(=O)c1ccc(OC)cc1)C(N)=O	4.5µM*	i	-9%	0%	-5%	35%
COCCN1CCc2[nH]c(=S)[nH]c(=O)c2C1	-12%	-1%	14%	-38%	0%	7%
N#Cc1c(NC(=O)c2ccccc2Cl)n(Cc2ccccc2)c2nc3ccccc3nc12	118%	?	2%	-14%	?	14µM*
COc1cc(/C=N/NC(=O)CCc2ccccc2)ccc1O	-14%	-1%	-2%	-1%	6%	0%
O=c1c2nc(Br)n([C@@H]3O[C@@H]4CO[P@@](O)(=S)O[C@H]4[C@H]3O)c2nc2[nH]c(-c3ccccc3)cn12	.	-1%	13µM*	-3%	-10%	-6%
Cc1nc(-c2ccc(S(=O)(=O)NCc3ccc(F)cc3)cc2)co1	.	.	.	-4%	-1%	-1%
COc1ccc(OC)c(C2NC(=O)NC(C)=C2C(=O)Nc2ccc(F)cc2)c1 (stereo unspecified)	.	.	.	-2%	6%	-7%
Cc1ccc(C2CC(=O)Oc3cc(C)c(Cl)cc32)cc1 (stereo unspecified)	12%[88.7 µM]	i	5%	?	-9%	-6%[75.6 µM]
C=CC1=C(C)C2=Cc3c(C=C)c(C)c4[n]3[Sn+2][n]3c(c(C)c(CCC(=O)O)c3=CC3=NC(=C4)C(C)=C3CCC(=O)O)=CC1=N2	1.4µM*	40µM*	8.9µM*	?	13µM*	-22%
COC(=O)c1c(-c2ccccc2)c(-c2ccccc2)nn(C)c1=O	.	.	33%	0%	-1%	-2%
c1coc(-c2nc3ccccc3nc2-c2ccco2)c1	-13%	?	-12%	-29%	4%	16µM*
CCOc1ccc(-c2ccc(/C=C3/C(=N)N4C=CSC4=NC3=O)o2)c([N+](=O)[O-])c1	126%	2%	-2%	-20%	1%	?
CCCN(CCC)C(=O)C1CCCN(S(=O)(=O)c2cc(Br)cc3c2N(C(=O)CC)CC3)C1 (stereo unspecified)	.	.	.	-30%	1%	-3%
